# Values joined by “and” are separate entries in the source; they are usually repeats but may differ in a detail not shown here. Identical values can stand only once. Active and inactive are the calls of the source. Rule as the data show it, unless noted: active = nuclear beta-catenin stimulation mostly above about 4.2% (no sharp cut-off); inactive = mostly below about 10%.
# How the values were obtained:
# [1] = stimulators of nuclear beta-catenin in C2C12, primary screen, imaging, WNT3A-conditioned medium, mouse C2C12, NPC library (AID 1117326); details: stronger effect = higher value
# [2] = growth inhibition of GSK3B-pretreated HCT116 cells – cell-based, CellTiter-Glo, 0.2 to 20 µM (AID 1117336;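 active = compounds lowering colon cancer cell viability after pretreatment blocking the GSK3B kinase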); details: HCT116 viability after GSK3B inhibitor, at 20 µM, stronger effect = higher value
# [3] = inhibition of endothelial tube formation, primary screen, imaging, VEGF stimulated, CD31 staining, tube area, NPC library (AID 1117340;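 active = compound that reduces growth-factor-driven endothelial tube area in a mixed cell culture, no cutoff stated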); details: VEGF-stimulated ADSC/ECFC co-culture, at 10 µM, stronger effect = higher value
# [4] = HCT116 colon cancer cell growth inhibition, primary screen, CellTiter-Glo luminescence, NPC library (AID 1117342;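 active = compounds that lower survival of HCT116 colon cancer cells in the luminescence readout, no numeric limit stated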); details: at 20 µM (top of the series)
# [5] = CellTiter-Glo luminescent readout of SW480 viability loss, NPC library primary (AID 1117343;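 active = compounds that lower viability of the colon cancer cells in the luminescence readout, with no numeric limit stated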); details: CellTiter-Glo luminescence; at 20 µM (top of the series) unless noted
# [6] = decreased DLD-1 cellular survival, CellTiter-Glo luminescent readout, NPC compound collection, primary HTS (AID 1117346;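 active = compounds that lower survival of DLD-1 colon cancer cells in the luminescence readout, no cutoff given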); details: DLD-1 viability, CellTiter-Glo luminescence; at 20 µM (top of the series)
# [7] = stimulators of insulin release from INS-1E, primary screen, cell-based, 5 mM glucose, NPC library (AID 1117329;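 active = compound raises insulin release from rat beta cells at 5 mM glucose, no numeric limit stated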); details: rat INS-1E insulin secretion, at 10 µM, stronger effect = higher value
# [8] = glucagon-like peptide 1 release enhancers, primary assay, NCI-H716 cell line, NPC library (AID 1117341;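 active = compound raises GLP1 secretion from the human gut endocrine cells, with no numeric limit stated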); details: NCI-H716 cells, at 10 µM, stronger effect = higher value
# [9] = sensitizers of A549 cells to miR-34 induction, primary screen, imaging, A549 dox-inducible miR-34, nuclei and caspase counts (AID 1347080;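 active = compounds whose cell count with miR-34 switched on is under 0.7 times the count with it off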); details: A549 miR-34 inducible, Hoechst nuclei count, 48 h
# [10] = viability rescue of complex I mutant cybrids, primary screen, cell-based, galactose medium, ATP luminescence (AID 1645843;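 active = z-score of at least 1.8 in each of two replicates, scored against plate mean and spread of sample wells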;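 also: positive z means more ATP and so rescue of galactose-driven cybrid death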); details: complex I mutant cybrid cells, 72 h, stronger effect = higher value
# [11] = hESC survival regulators, cell-based (AID 493140; call rule not given here;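 also: cells exposed to compounds for four days before counting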); details: human embryonic stem cell survival screen; stronger effect = higher value
# [12] = differential killing of epithelial or mesenchymal cells, primary screen, imaging, PC-3E GFP, TEM4-18 mCherry, co-culture (AID 1345086;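 active = compounds killing one labelled cell type while sparing the other, by normalised counts and ratio limits, not self-fluorescent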;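 also: cells exposed to compound for 72 h before imaging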;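 as to red/green cell ratio (normalised): normalised mesenchymal count divided by normalised epithelial count so high means epithelial killing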); details: imaging cell counts, at 1 µM
# [13] = survival rescue of mitochondrial mutant cells in low glucose, primary screen, MELAS cybrids, Rieske KO mouse fibroblasts, CellTiter-Glo (AID 1508586;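 active = mean z-score across replicates of 1.96 or higher in either the MELAS or the Rieske mutant cell line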;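 also: z relative to plate mean and SD of compound and empty wells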)
# [14] = molecular target: NAD(+) hydrolase SARM1 (Homo sapiens) (UniProt Q6SZW1); assay: SARM1 TIR NADase inhibitors, cell lysate, NAD-Glo luminescence (AID 1508614;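 active = compound whose remaining NAD level is above about 45 nM, limit read from the data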;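 also: higher remaining NAD means stronger inhibition of SARM1 NADase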); details: SAM-TIR HEK293T lysate NADase, at 1 µM, stronger effect = higher value
# Chain of NAD(+) hydrolase SARM1 (Homo sapiens) (Q6SZW1 whole entry, looked up, the tested form may be a part): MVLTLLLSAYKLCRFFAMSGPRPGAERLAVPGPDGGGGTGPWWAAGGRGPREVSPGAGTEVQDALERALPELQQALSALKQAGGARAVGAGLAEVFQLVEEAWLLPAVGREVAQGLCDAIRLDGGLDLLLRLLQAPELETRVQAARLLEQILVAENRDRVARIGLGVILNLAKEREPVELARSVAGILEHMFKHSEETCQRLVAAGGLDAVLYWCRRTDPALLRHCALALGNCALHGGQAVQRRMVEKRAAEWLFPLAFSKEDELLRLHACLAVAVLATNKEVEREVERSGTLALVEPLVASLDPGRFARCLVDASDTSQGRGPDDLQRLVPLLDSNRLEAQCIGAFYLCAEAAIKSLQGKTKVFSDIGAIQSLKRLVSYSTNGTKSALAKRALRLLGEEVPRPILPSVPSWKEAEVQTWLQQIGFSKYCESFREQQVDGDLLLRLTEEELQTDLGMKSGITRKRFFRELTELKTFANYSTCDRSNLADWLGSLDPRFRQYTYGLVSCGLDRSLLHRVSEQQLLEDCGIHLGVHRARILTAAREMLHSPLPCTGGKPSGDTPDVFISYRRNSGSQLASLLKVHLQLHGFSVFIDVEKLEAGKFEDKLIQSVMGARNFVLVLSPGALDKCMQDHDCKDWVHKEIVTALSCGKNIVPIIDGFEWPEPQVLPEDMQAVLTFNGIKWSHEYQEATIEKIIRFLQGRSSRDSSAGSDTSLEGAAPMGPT
# [15] = molecular target: Mitogen-activated protein kinase 7 (Homo sapiens) (UniProt Q13164); assay: ERK5 transactivation activators in reporter cells, primary screen, cell-based, HTS (AID 1508626;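 active = luciferase signal above three times the same-plate solvent-only control wells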;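 also: luciferase driven by Gal4-ERK5 fusion binding five Gal4 sites before minimal TATA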); details: HeLa Gal4-ERK5 transactivation, 18 h, at 5 µM, stronger effect = higher value
# Chain of Mitogen-activated protein kinase 7 (Homo sapiens) (Q13164 whole entry, looked up, the tested form may be a part): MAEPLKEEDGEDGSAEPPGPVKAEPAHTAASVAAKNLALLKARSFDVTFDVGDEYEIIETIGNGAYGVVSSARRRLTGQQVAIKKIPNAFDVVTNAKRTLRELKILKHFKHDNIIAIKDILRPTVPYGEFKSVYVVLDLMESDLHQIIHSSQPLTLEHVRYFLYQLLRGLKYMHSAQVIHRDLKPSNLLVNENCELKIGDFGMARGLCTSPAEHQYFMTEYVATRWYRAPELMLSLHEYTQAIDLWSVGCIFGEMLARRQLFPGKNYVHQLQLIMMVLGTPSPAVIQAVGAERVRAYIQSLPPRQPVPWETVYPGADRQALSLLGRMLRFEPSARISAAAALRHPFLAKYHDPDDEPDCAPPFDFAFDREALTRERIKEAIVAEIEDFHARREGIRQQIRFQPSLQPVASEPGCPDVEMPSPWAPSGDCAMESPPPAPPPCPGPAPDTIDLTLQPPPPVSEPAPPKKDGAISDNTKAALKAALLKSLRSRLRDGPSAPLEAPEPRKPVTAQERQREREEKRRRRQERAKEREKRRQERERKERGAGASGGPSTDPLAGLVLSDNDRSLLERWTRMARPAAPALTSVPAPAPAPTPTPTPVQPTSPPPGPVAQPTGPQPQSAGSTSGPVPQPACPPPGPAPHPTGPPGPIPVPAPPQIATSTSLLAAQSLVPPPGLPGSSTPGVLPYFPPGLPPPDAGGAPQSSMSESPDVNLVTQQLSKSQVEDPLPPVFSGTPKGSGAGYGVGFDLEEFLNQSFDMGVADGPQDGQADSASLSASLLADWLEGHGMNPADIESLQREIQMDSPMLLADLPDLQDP
# [16] = stronger effect = lower value, cell number ratio, induced over uninduced
# [17] = measured here: relative caspase fold change +Dox/-Dox
# [18] = measured here: total cells with miR-34 induction, stronger effect = lower value
# [19] = measured here: total cells without miR-34 induction
# [20] = MELAS cybrid survival, CellTiter-Glo 48 h, stronger effect = higher value
# [21] = Rieske KO mouse fibroblast survival, CellTiter-Glo 72 h
compound,measurement,setting,value
CCOC(=O)c1ccccc1O,nuclear beta-catenin stimulation,[1]; at 10 µM,1.4% (inactive)
same,nuclear beta-catenin stimulation,"[1]; stimulation, at 2 µM",8.4%
same,viability decrease,[2],4.2% (inactive)
same,tube area decrease,[3],-12.2% (inactive)
same,inhibition of viability,[4],3.3% (inactive)
same,viability decrease (inhibition),[5],-4.5% (inactive)
same,viability decrease (inhibition),[6],-2.7% (inactive)
C[S+](CC[C@H](N)C(=O)O)C[C@H]1O[C@@H](n2cnc3c(N)ncnc32)[C@H](O)[C@H]1O (stereo partly specified),nuclear beta-catenin stimulation,[1]; at 10 µM,0.8% (inactive)
same,nuclear beta-catenin stimulation,"[1]; stimulation, at 2 µM",1.9%
same,insulin secretion stimulation,[7],1.55% (inactive)
same,GLP1 secretion stimulation,[8],-0.4% (inactive)
C=CCCCCCCCCC(=O)OC,nuclear beta-catenin stimulation,[1]; at 10 µM,2.7% (inactive)
same,nuclear beta-catenin stimulation,"[1]; stimulation, at 2 µM",2%
same,insulin secretion stimulation,[7],2.85% (inactive)
same,GLP1 secretion stimulation,[8],1.2% (inactive)
CC(CC=O)CCCC(C)(C)O (stereo unspecified),nuclear beta-catenin stimulation,[1]; at 10 µM,0.5% (inactive)
same,nuclear beta-catenin stimulation,"[1]; stimulation, at 2 µM",-1.3%
same,insulin secretion stimulation,[7],0.85% (inactive)
same,GLP1 secretion stimulation,[8],3.1% (inactive)
CCCCCCCCCCCCCCCCCCOP(=O)([O-])OC1CC[N+](C)(C)CC1,nuclear beta-catenin stimulation,[1]; at 10 µM,-0.8% (inactive)
same,nuclear beta-catenin stimulation,"[1]; stimulation, at 2 µM",-1%
same,insulin secretion stimulation,[7],0.3% (inactive)
same,GLP1 secretion stimulation,[8],0.4% (inactive)
CCCCCCOC(=O)c1cccnc1,nuclear beta-catenin stimulation,[1]; at 10 µM,5.7% (inactive)
same,nuclear beta-catenin stimulation,"[1]; stimulation, at 2 µM",1.5%
same,insulin secretion stimulation,[7],-1.25% (inactive)
same,GLP1 secretion stimulation,[8],-0.9% (inactive)
CCc1cccc(N(C)C(N)=Nc2cccc3ccccc23)c1,nuclear beta-catenin stimulation,[1]; at 10 µM,-1.6% (inactive)
same,nuclear beta-catenin stimulation,"[1]; stimulation, at 2 µM",-1.7%
same,insulin secretion stimulation,[7],60.2% (active)
same,GLP1 secretion stimulation,[8],1.6% (inactive)
same,fold change,[9]; [16],1.03 (inactive)
same,fold change,[9]; [17],1.33
same,cell count,[9]; [18],7210
same,cell count,[9]; [19],6970
same,z-score,[10],-1.44 (inactive)
CN1CCN(C2Cc3ccccc3Sc3ccc(Cl)cc32)CC1 (stereo unspecified),nuclear beta-catenin stimulation,[1]; at 10 µM,5.2% (inactive)
same,nuclear beta-catenin stimulation,"[1]; stimulation, at 2 µM",-1.6%
same,insulin secretion stimulation,[7],6.6% (inactive)
same,GLP1 secretion stimulation,[8],13.2% (inactive)
same,fold change,[9]; [16],1.08 (inactive)
same,fold change,[9]; [17],0.783
same,cell count,[9]; [18],5640
same,cell count,[9]; [19],5230
same,z-score,[10],-1.27 (inactive)
Cc1cccc(C)c1NC(=O)CC12CCCN1CCC2,nuclear beta-catenin stimulation,[1]; at 10 µM,4.2% (inactive)
same,nuclear beta-catenin stimulation,"[1]; stimulation, at 2 µM",1.3%
same,insulin secretion stimulation,[7],0.3% (inactive)
same,GLP1 secretion stimulation,[8],5% (inactive)
CC(=O)N(CC(O)CN(C(C)=O)c1c(I)c(C(=O)NCC(O)CO)c(I)c(C(=O)NCC(O)CO)c1I)c1c(I)c(C(=O)NCC(O)CO)c(I)c(C(=O)NCC(O)CO)c1I (stereo unspecified),survival,[11],2.67 (inactive)
same,nuclear beta-catenin stimulation,[1]; at 10 µM,0.8% (inactive)
same,nuclear beta-catenin stimulation,"[1]; stimulation, at 2 µM",1.9%
same,insulin secretion stimulation,[7],0.95% (inactive)
same,GLP1 secretion stimulation,[8],2% (inactive)
same,red/green cell ratio (normalised),"[12]; actives lie on both sides, counts scaled to control wells, 1 = unselective",1.05 (inactive)
same,normalised cell number,[12]; measured here: epithelial PC-3E GFP cell survival,1
same,normalised cell number,[12]; measured here: mesenchymal TEM4-18 mCherry cell survival,1.05
same,fold change,[9]; [16],0.892 (inactive)
same,fold change,[9]; [17],0.943
same,cell count,[9]; [18],8820
same,cell count,[9]; [19],9890
same,z-score,[13]; [20],0.435 (inactive)
same,z-score,[13]; [21],-0.343
same,remaining NAD,[14],10 nM (inactive)
CCCCN1CCCC1C(=O)Nc1c(C)cc(C)cc1C (stereo unspecified),nuclear beta-catenin stimulation,[1]; at 10 µM,1% (inactive)
same,nuclear beta-catenin stimulation,"[1]; stimulation, at 2 µM",-0.4%
same,insulin secretion stimulation,[7],0% (inactive)
same,GLP1 secretion stimulation,[8],-3.8% (inactive)
O=C(OCCO)c1ccccc1O,nuclear beta-catenin stimulation,[1]; at 10 µM,0.5% (inactive)
same,nuclear beta-catenin stimulation,"[1]; stimulation, at 2 µM",-2.3%
same,insulin secretion stimulation,[7],0.25% (inactive)
same,GLP1 secretion stimulation,[8],-2.5% (inactive)
O=C(OCc1ccccc1)c1cccnc1,nuclear beta-catenin stimulation,[1]; at 10 µM,-0.5% (inactive)
same,nuclear beta-catenin stimulation,"[1]; stimulation, at 2 µM",-2.3%
same,insulin secretion stimulation,[7],0.3% (inactive)
same,GLP1 secretion stimulation,[8],-1.9% (inactive)
CC(COc1ccccc1)NN (stereo unspecified),nuclear beta-catenin stimulation,[1]; at 10 µM,1.8% (inactive)
same,nuclear beta-catenin stimulation,"[1]; stimulation, at 2 µM",5.4%
same,viability decrease,[2],26.7% (inactive)
same,tube area decrease,[3],1.6% (inactive)
same,inhibition of viability,[4],8% (inactive)
same,viability decrease (inhibition),[5],19.2% (inactive)
same,viability decrease (inhibition),[6],7.4% (inactive)
O=C(CCCN1CCC(O)(c2cccc(C(F)(F)F)c2)CC1)c1ccc(F)cc1,nuclear beta-catenin stimulation,[1]; at 10 µM,14.8% (inactive)
same,nuclear beta-catenin stimulation,"[1]; stimulation, at 2 µM",-1.1%
same,insulin secretion stimulation,[7],-0.35% (inactive)
same,GLP1 secretion stimulation,[8],5.6% (inactive)
same,fold change,[9]; [16],1.01 (inactive) and 0.873 (inactive)
same,fold change,[9]; [17],0.77 and 1.63
same,cell count,[9]; [18],10300 and 9050
same,cell count,[9]; [19],10200 and 10400
same,z-score,[13]; [20],-0.508 (inactive)
same,z-score,[13]; [21],-1.07
same,z-score,[10],-1 (inactive) and -0.885 (inactive)
CC1CCC(C(C)C)C(OC(=O)c2ccccc2O)C1 (stereo unspecified),nuclear beta-catenin stimulation,[1]; at 10 µM,-1.1% (inactive)
same,nuclear beta-catenin stimulation,"[1]; stimulation, at 2 µM",-2.6%
same,insulin secretion stimulation,[7],-1% (inactive)
same,GLP1 secretion stimulation,[8],-8.7% (inactive)
C/C(=N\O)[C@@H](C)NCC(C)(C)CN[C@H](C)/C(C)=N/O,nuclear beta-catenin stimulation,[1]; at 10 µM,1.5% (inactive)
same,nuclear beta-catenin stimulation,"[1]; stimulation, at 2 µM",-1.3%
same,insulin secretion stimulation,[7],1.9% (inactive)
same,GLP1 secretion stimulation,[8],-8.7% (inactive)
CC(C)(CO)[C@@H](O)C(=O)NCCC(=O)NCCSSCCNC(=O)CCNC(=O)[C@H](O)C(C)(C)CO,nuclear beta-catenin stimulation,[1]; at 10 µM,0% (inactive)
same,nuclear beta-catenin stimulation,"[1]; stimulation, at 2 µM",-1.3%
same,insulin secretion stimulation,[7],0.15% (inactive)
same,GLP1 secretion stimulation,[8],2% (inactive)
same,remaining NAD,[14],10 nM (inactive)
same,luciferase signal,[15],160 AU (active)
CCC(C(=O)OCCOCCN(CC)CC)c1ccccc1 (stereo unspecified),nuclear beta-catenin stimulation,[1]; at 10 µM,1.3% (inactive)
same,nuclear beta-catenin stimulation,"[1]; stimulation, at 2 µM",-2.5%
same,insulin secretion stimulation,[7],5.45% (inactive)
same,GLP1 secretion stimulation,[8],7.5% (inactive)
NC1=NCC2c3ccccc3Cc3ccccc3N12 (stereo unspecified),nuclear beta-catenin stimulation,[1]; at 10 µM,-0.3% (inactive)
same,nuclear beta-catenin stimulation,"[1]; stimulation, at 2 µM",-1%
same,insulin secretion stimulation,[7],12.5% (inactive)
same,GLP1 secretion stimulation,[8],4.4% (inactive)
same,fold change,[9]; [16],0.943 (inactive) and 0.763 (inactive)
same,fold change,[9]; [17],0.904 and 1
same,cell count,[9]; [18],9270 and 7910
same,cell count,[9]; [19],9840 and 10400
same,z-score,[13]; [20],-0.3 (inactive)
same,z-score,[13]; [21],-0.211
same,z-score,[10],-0.265 (inactive)
Cc1c(N)cccc1C(F)(F)F,nuclear beta-catenin stimulation,[1]; at 10 µM,0.9% (inactive)
same,nuclear beta-catenin stimulation,"[1]; stimulation, at 2 µM",5.4%
same,viability decrease,[2],2.8% (inactive)
same,tube area decrease,[3],5.6% (inactive)
same,inhibition of viability,[4],11.2% (inactive)
same,viability decrease (inhibition),[5],1.3% (inactive)
same,viability decrease (inhibition),[6],6.9% (inactive)
Cn1cc(S(C)=O)c(=O)c2ccc(F)cc21 (stereo unspecified),nuclear beta-catenin stimulation,[1]; at 10 µM,0.3% (inactive)
same,nuclear beta-catenin stimulation,"[1]; stimulation, at 2 µM",10.4%
same,viability decrease,[2],-6.9% (inactive)
same,tube area decrease,[3],1.1% (inactive)
same,inhibition of viability,[4],4.2% (inactive)
same,viability decrease (inhibition),[5],-1.3% (inactive)
same,viability decrease (inhibition),[6],-1.8% (inactive)
CSc1ccc(/C=C2/C(C)=C(CC(=O)O)c3cc(F)ccc32)cc1,nuclear beta-catenin stimulation,[1]; at 10 µM,-1.4% (inactive)
same,nuclear beta-catenin stimulation,"[1]; stimulation, at 2 µM",-0.1%
same,insulin secretion stimulation,[7],1.85% (inactive)
same,GLP1 secretion stimulation,[8],9.9% (inactive)
Cc1cc(O)c2c(O)c3c(O)cccc3cc2c1,nuclear beta-catenin stimulation,[1]; at 10 µM,6.3% (inactive)
same,nuclear beta-catenin stimulation,"[1]; stimulation, at 2 µM",4.6%
same,viability decrease,[2],97% (active)
same,tube area decrease,[3],67.8% (active)
same,inhibition of viability,[4],90.6% (active)
same,viability decrease (inhibition),[5],95.1% (active)
same,viability decrease (inhibition),[6],95.3% (active)
Cc1cccc(Nc2cc(Cl)nc(SCC(=O)O)n2)c1C,survival,[11],88 (inactive)
same,nuclear beta-catenin stimulation,[1]; at 10 µM,-0.3% (inactive)
same,nuclear beta-catenin stimulation,"[1]; stimulation, at 2 µM",0.2%
same,insulin secretion stimulation,[7],-0.2% (inactive)
same,GLP1 secretion stimulation,[8],-3.8% (inactive)
same,z-score,[13]; [20],-0.392 (inactive)
same,z-score,[13]; [21],-0.362
same,z-score,[10],0.215 (inactive)

# Source: PubChem BioAssay
